Experimental data as given in PubChem BioAssay (EPA / NIEHS).
Values joined by “and” are separate entries in the source; they are usually repeats but may differ in a detail not shown here. Equal entries are not always repeated. Active and inactive are the calls of the source. Rule for the calls: active = hit-call score of the fitted dose curve at least 0.9, where 1 is the maximum; inactive = score below 0.9.

What follows are compounds tested on TIMP metallopeptidase inhibitor 1 (TIMP1), TIMP1 (gene 7076) (assay: BSK_hDFCGF_TIMP1: BioMAP Diversity Plus: hDFCGF Assay for TIMP metallopeptidase inhibitor 1 (TIMP1) Biomarker Activity (AID 2283062)). Conditions: primary human foreskin fibroblasts; actives raise or lower the signal.
Method: BSK_hDFCGF is a cell-based, multiplexed-readout assay that uses foreskin fibroblast, a human skin primary cell, with measurements taken at 24 hours after chemical dosing in a 96-well plate.BSK_hDFCGF_TIMP1 is an assay component measured in the BSK_hDFCGF assay. It measures TIMP-1 antibody related to regulation of gene expression using ELISA technology.Data from the assay component BSK_hDFCGF_TIMP1 was analyzed into 1 assay endpoint. This assay endpoint, BSK_hDFCGF_TIMP1, was analyzed with bidirectional fitting relative to DMSO as the negative control and baseline of activity. Using a type of binding reporter, gain or loss-of-signal activity can be used to understand changes in the signaling as they relate to the gene TIMP1. Furthermore, this assay endpoint can be referred to as a primary readout, because this assay has produced multiple assay endpoints where this one serves a signaling function. To generalize the intended target to other relatable targets, this assay endpoint is annotated to the protease inhibitor intended target family, where the subfamily is metalloproteinase inhibitor.
The levels of cell surface (or secreted, indicated by the prefix "s") biomarker endpoints were measured by ELISA. Overt cytotoxicity to cells in confluent adherent cultures (all systems other than the BT system) was assessed by measuring total protein levels using sulforhodamine B (SRB) staining in parallel cultures at the time of biomarker measurements, indicated as SRB endpoints. For proliferation assays for adherent cell types, individual cell types are cultured at sub-confluence and relative cell numbers quantified by SRB staining at time points optimized for each system (48 h: 3C and CASM3C systems; 72 h: BT and HDF3CGF systems; 96 h: SAg system). SRB was performed by staining cells with 0.1% SRB after fixation with 10% TCA and reading wells at 560 nm.Viability and proliferation of PBMC (T cells) was quantified by Alamar Blue reduction for the SAg and BT systems. For PBMC viability (referred to as PBMC Cytotoxicity within the assay endpoint names), cells were plated (75,000/well in a 96-well plate) and then chemical samples added for 1 h before addition of activators, SEB and TSST-1 (20 ng/mL final concentration each). Cells were incubated for 90 h. Then, Alamar Blue (20 uL/well) (Invitrogen, Cat DAL1100) was added for 6 h, and the plates were read with a fluorescence microplate reader at 546/580 nm (excitation/emission). For PBMC proliferation, cells were plated and activated as above but incubated for only 16 h prior to addition of Alamar Blue. Plates were read after 6 h.

Structure (SMILES) | outcome | AC50
Oc1ccc(/C=C/c2cc(O)cc(O)c2)cc1 | inactive | –
O=C1CCCCCCCCCCCN1 | inactive | –
CCc1cccc(C)c1N(C(=O)CS(=O)(=O)O)C(C)COC (stereo not given) | inactive | –
CC(C)c1cccc(C(C)C)c1N | inactive | –
COc1ccc(C(=O)/C(Br)=C\C(=O)O)cc1 | – | 28.6 µM (active) and 20 µM (active)
COC(OC)(C(=O)c1ccccc1)c1ccccc1 | inactive | –
CCCCCCCCCCCC(=O)N(C)CC(=O)O | inactive | –
CCN1CN(CC)CN(CC)C1 | inactive | –
c1ccc2c(c1)[nH]c1ccccc12 | inactive | –
CC=C(C)C(C)=O | inactive | –
CCCCCCOC(=O)CCCCC(=O)OCCCCCC | inactive | –
Nc1nc(N)nc(-c2ccccc2)n1 | inactive | –
C1CNCCN1 | inactive | –
CCCCCCCCC(CO)CCCCCC (stereo not given) | inactive | –
Fc1ccc(Br)cc1 | inactive | –
Nc1ccc(C(=O)O)cc1 | inactive | –
O=C(Oc1ccccc1)c1ccccc1C(=O)Oc1ccccc1 | inactive | –
C=CCCCCCCCCC=O | inactive | –
Nc1cccc(N)n1 | inactive | –
Oc1c(Cl)cc(Cl)c(Cl)c1Cl | – | 32.1 µM (active)

Structure (SMILES) | outcome | AC50
CCOC(=O)C1=NN(c2ccc(Cl)cc2Cl)C(C)(C(=O)OCC)C1 (stereo not given) | inactive | –
C[N+](C)(C)CCCNS(=O)(=O)C(F)(F)C(F)(F)C(F)(F)C(F)(F)C(F)(F)C(F)(F)C(F)(F)C(F)(F)F | inactive | –
O=C(Cl)c1c(Cl)c(Cl)c(C(=O)Cl)c(Cl)c1Cl | inactive | –
CC1(C)CC(O)CC(C)(C)N1[O] | inactive | –
Clc1cc(Cl)c(Cl)c(Cl)c1Cl | inactive | –
CC/C=C\CCOC(=O)c1ccccc1O | – | 12.4 µM (active)
Cc1c(O)cccc1O | inactive | –
CCNc1nc(NC(C)(C)C)nc(OC)n1 | inactive | –
CC(C)C(=O)OCCc1ccccc1 | inactive | –
CC(Cl)COP(=O)(OCC(C)Cl)OCC(C)Cl (stereo not given) | inactive | –
C=CC(=O)NC(C)(C)C | inactive | –
c1ccc(Nc2cccc3ccccc23)cc1 | – | 29.6 µM (active) and 28.8 µM (active)
CCCCCC1=CCCC1=O | inactive | –
CCCC(C)C(=O)OCC (stereo not given) | inactive | –
O=C1CCCCCCCCCCC1 | inactive | –
CC(C)[N+](C)(CCOC(=O)C1c2ccccc2Oc2ccccc21)C(C)C | inactive | –
CC(CCC(=O)O)(c1ccc(O)cc1)c1ccc(O)cc1 | inactive | –
CCOC(=O)C1=NOC(c2ccccc2)(c2ccccc2)C1 | inactive | –
CCCCCCCO | inactive | –
C=CC(=O)OCC(C)OCC(C)OCC(C)OC(=O)C=C (stereo not given) | – | 11 µM (active)
